Laboratory results from PMC5540273 (PLoS ONE, 2017).

These compounds were tested on MYLK4. Conditions: concentration: 1 μM, replicates: in singlicate; n = 1.
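Further: KINOMEscan kinase panel screen.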

| SMILES | %Inh |
| --- | --- |
| N#CC1(c2cccc(C(=O)Nc3cccc(Oc4ccc5nc(NC(=O)C6CC6)sc5n4)c3)c2)CC1 | 0% |
| O=C(Nc1n[nH]c2nc(-c3ccccc3)ccc12)C1CC1 [SB-708999] | 11% |
| CC(C)c1nc(-c2cccc(NS(=O)(=O)c3c(F)cccc3F)c2)c(-c2ccnc(Nc3ccc(N4CCOCC4)nc3)n2)s1.Cl [GSK1723980] | 0% |
| Cl.Cl.NCC(NC(=O)c1cc(-c2cccnc2)c(-c2ccnc3[nH]ccc23)s1)c1ccccc1 (stereo not drawn) [GSK1323434] | 98.2% |
| COC(=O)Nc1nc2cc(Oc3ccc(NC(=O)Nc4cccc(SC)c4)cc3)ccc2[nH]1.Cl [GW697999] | 0% |
| O=C(Nc1n[nH]c2nc(-c3ccccc3O)ccc12)C1CC1 [SB-711880] | 0% |
| O=C(Nc1n[nH]c2cc(-c3cccs3)ccc12)C1CC1 [SB-731284] | 24% |
| O=C(Nc1c(F)cccc1F)c1cc(C(=O)c2ccccc2F)c[nH]1 [GSK1326180] | 6% |
| Cc1ccc(Nc2ccnc(Nc3ccc(C)c(F)c3)n2)cc1O.Cl [GW582868] | 29% |
| COc1cccc(-c2nc(-c3ccccc3)[nH]c2-c2ccncc2)c1 [SB-610250] | 0% |
| CCn1cnc2c(NCc3ccccc3)ncnc21 [SKF-96418] | 6% |
| Cl.Cl.NC(CNC(=O)c1cc(Br)c(-c2ccnc3[nH]ccc23)s1)c1ccccc1 (stereo not drawn) [GSK1322949] | 97.2% |
| CN(c1ccc(F)c(NC(=O)c2cccc(OC(C)(C)C#N)c2Cl)c1)c1ccc2nc(NC(=O)C3CC3)sc2n1 | 0% |
| Fc1cc(Cl)ccc1Nc1ccnc2cc(-c3ccc(CN4CCOCC4)o3)ccc12 [GW560109] | 1% |
| COc1cc(Nc2ccnc3cc(-c4ccncc4)ccc23)cc(OC)c1OC.Cl [GW494610] | 0% |
| Cc1ccc(O)cc1Nc1ccnc2cc(-c3ccc(CN4CCCCC4)o3)ccc12 [GW557777] | 2% |
| Nc1ncc(-c2ccc3nccc(-c4ccncc4)c3c2)cc1S(=O)(=O)N1CCCCC1 [GSK1693850] | 10% |

| SMILES | %Inh |
| --- | --- |
| COc1ccc(C)c(Nc2ccnc(Nc3ccc(-c4cnc[nH]4)cc3)n2)c1.Cl [GW784041] | 0% |
| Fc1cc(Cl)ccc1Nc1ccnc2cc(-c3ccc(CN4CCSCC4)o3)ccc12 [GW560106] | 0% |
| Cc1ccc(NC(=O)c2ccnc(N3CCCCC3)c2)cc1-c1ccc(C(=O)NCC2CC2)cc1 [GW775610] | 0% |
| CCOc1nccc(-c2c(-c3ccc(F)cc3)ncn2C2CCNCC2)n1 [SB-249175] | 19% |
| O=C(O)C(F)(F)F.O=c1[nH]ccc2nc(N[C@@H]3CCNC3)nc(Nc3ccc4c(c3)S(=O)(=O)CC4)c12 [GSK2181306] | 60% |
| c1ccc(Oc2ccc(Nc3ccnc4cc(-c5ccc(CN6CCCCC6)o5)ccc34)cc2)nc1 [GW567143] | 0% |
| Cc1ccc(C)c(NC(=O)Nc2ccc(C)c(-c3ccc(C(=O)Nc4ccncc4)cc3)c2)c1 [GSK1398473] | 0% |
| Cn1cc(-c2cnc(N)c3c(-c4ccc5c(c4)CCN5C(=O)Cc4ccccc4)csc23)cn1 [GSK2593074] | 0% |
| O=C(O)C(F)(F)F.O=c1[nH]ccc2nc(N[C@@H]3CCNC3)nc(Nc3cc(Cl)cc(Cl)c3)c12 [GSK2188764] | 36% |
| Cl.O=C(Nc1ccc(Oc2ccc3[nH]c(NC(=O)c4ccco4)nc3c2)cc1)Nc1cc(C(F)(F)F)ccc1F [GW683134] | 3% |
| Cc1cccc(Nc2nc(NCCN)ncc2C(N)=O)c1 [GSK1292139] | 94.3% |
| CC(C)NCC(Cc1ccccc1)NC(=O)c1cc(Br)c(-c2ccnc3[nH]ccc23)s1.Cl.Cl (stereo not drawn) [GSK1383281] | 79% |
| Nc1cccc(-c2ccc3c(N)n[nH]c3c2)c1 [GSK2193613] | 96.9% |
| COc1cc(Nc2nccc(N3CCC(NS(=O)(=O)c4ccc(NC(C)=O)cc4)CC3)n2)cc(OC)c1OC [GSK1379825] | 0% |
| Cc1nn2c(=O)cc(N3CCO[C@H](C)C3)nc2n1Cc1cccc(Cl)c1Cl [GSK2373693] | 2% |
| CN1CCN(Cc2ccc(NC(=O)Nc3ccc(N(C)c4ccnc(Nc5ccc(CS(C)(=O)=O)cc5)n4)cc3)cc2)CC1.Cl [GW827654] | 18% |
